Data published in PubChem BioAssay AID588590 (National Center for Advancing Translational Sciences (NCATS), 2011).
Screen size: about 390,000 compounds; about 4,000 (1%) were called active. Another 7% or so got no clear call; they are omitted. Calls come from the whole dose curve; as a rule, active = well fitted inhibition curve with a large enough effect; inconclusive = small, poorly fitted or top-dose-only effect, or another doubt; inactive = no such curve, though single readings can be large or run the other way. The entries come from a sample that favours actives as a whole.

What follows are molecules tested against DNA polymerase iota (Homo sapiens) (UniProt Q9UNA4) (assay: qHTS for Inhibitors of Polymerase Iota). Settings: Pol iota fluorescent replication assay, 10 min; series mostly up to 115 µM.
DNA polymerase iota (Homo sapiens), sequence (Q9UNA4 whole entry, looked up): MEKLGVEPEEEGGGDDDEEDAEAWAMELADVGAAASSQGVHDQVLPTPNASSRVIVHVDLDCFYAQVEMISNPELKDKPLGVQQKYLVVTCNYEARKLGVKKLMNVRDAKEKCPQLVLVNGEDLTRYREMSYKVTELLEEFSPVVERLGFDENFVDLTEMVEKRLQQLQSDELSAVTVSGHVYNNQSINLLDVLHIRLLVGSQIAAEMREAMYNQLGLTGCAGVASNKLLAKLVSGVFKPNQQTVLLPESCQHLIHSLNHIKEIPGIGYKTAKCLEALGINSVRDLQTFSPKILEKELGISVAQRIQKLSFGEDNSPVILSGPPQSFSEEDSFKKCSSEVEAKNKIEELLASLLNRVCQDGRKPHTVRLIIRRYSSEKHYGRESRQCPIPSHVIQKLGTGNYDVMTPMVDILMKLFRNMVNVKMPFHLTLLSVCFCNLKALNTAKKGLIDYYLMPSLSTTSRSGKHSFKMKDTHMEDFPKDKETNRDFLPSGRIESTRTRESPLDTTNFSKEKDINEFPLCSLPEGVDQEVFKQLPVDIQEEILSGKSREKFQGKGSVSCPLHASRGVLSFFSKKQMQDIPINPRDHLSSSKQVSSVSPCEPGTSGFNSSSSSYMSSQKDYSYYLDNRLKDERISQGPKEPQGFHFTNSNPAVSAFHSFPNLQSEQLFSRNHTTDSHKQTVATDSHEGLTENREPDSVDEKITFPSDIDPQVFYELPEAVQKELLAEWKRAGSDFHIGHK
Description: DNA polymerases, such as Pol iota, are specifically involved in DNA repair. Pol iota specifically plays an important role in translesion synthesis, where the normal high-fidelity DNA polymerases cannot proceed and DNA synthesis stalls. […] Thus, while pol eta's (and most likely iota's) normal function is to protect humans against the deleterious consequences of DNA damage, under certain conditions they can have deleterious effects on human health. As a consequence, we propose to utilize a high throughput replication assay to identify small molecule inhibitors of pol iota.
In a collaboration between the National Institute of Child Health & Human Development (NICHD) and NIH Chemical Genomics Center, a high-throughput, fluorescent screen was developed to screen the NIH Molecular Libraries Small Molecule Repository (MLSMR). This screen is used to identify inhibitors of pol iota.
NIH Chemical Genomics Center [NCGC]
NIH Molecular Libraries Probe Centers Network [MLPCN]
Assay Submitter (PI): Roger Woodgate, NICHD)
Three microliters of reagents (buffer in column 3 and 4 as negative control and 10 nM Pol iota in columns 1, 2, and 5-48) will be dispensed into 1,536-well black solid-bottomed plate. Compounds (23 nL) will be transferred via Kalypsys pin tool equipped with 1536-pin array. The plates will then be incubated for 15 min at room temperature, and 1 µL substrate (50 nM final concentration) will be added to start the reaction and kinetically read twice at 0 min and 10 min on the Viewlux reader.
Potency is the fitted concentration of half-maximal effect.

Potency, active:
Cc1ccc(C(=O)OCC(=O)NCc2cc(C)c(O)c(C)c2)cc1S(=O)(=O)N1CCCCC1 79.4 µM
COc1ccc2c(c1)c(=Cc1ccc(N(C)C)cc1)c1cc(-c3ccccc3)[n+](C)n12 39.8 µM
O=C(CCc1nc2sc3c(c2c(=O)[nH]1)CCCC3)NCC(=O)Nc1ccccc1Br 50.1 µM
Cc1cc(=O)n2[nH]c(-c3sccc3-n3c(C)ccc3C)cc2n1 20 µM
O=C(Nc1cccc(F)c1)c1cc(-c2ccco2)nc2ccccc12 50.1 µM
CCc1nc2cccnc2n1-c1ccc(C(=O)O)cc1 25.1 µM
CC(=O)c1ccc(S(=O)(=O)Nc2ccc(-c3ccc4nncn4n3)cc2)cc1 50.1 µM
Cc1cc(/C=C2\SC(=O)N(C)C2=O)c(C)n1-c1cccc(C(=O)O)c1 17.8 µM
CCCN1CCN(C(=O)Cn2ncc3ccccc32)CC1 39.8 µM
Cc1ccc(/C=C/C(=O)Nc2ccc([N+](=O)[O-])c(NC(=O)/C=C/c3ccc(C)o3)c2)o1 25.1 µM
Fc1ccc(Nc2nc(SCc3ccccc3Cl)nc3ccccc23)cc1 79.4 µM
C=CCNC(=O)CSc1nc2scc(-c3ccco3)c2c(=O)n1CC=C 44.7 µM
Cc1ccc(C)c2[nH]c(=O)c(CN(Cc3cccnc3)C(=S)NCc3ccco3)cc12 44.7 µM
Cc1ccc2nc(COc3cccc(NC(=O)c4cccc(Cl)c4)c3)cc(=O)n2c1 89.1 µM
O=C(O)c1ccc(NN=CC2=C(N3CCOCC3)/C(=C/c3ccccc3)CC2)cc1 20 µM
COc1ccc(CCC(=O)OCC(=O)Nc2ccc(C)c(S(=O)(=O)N(C)C)c2)cc1 89.1 µM
Cc1ccc(-c2nn(-c3ccccc3)cc2/C=C2\SC(=S)N(CCCCCC(=O)O)C2=O)o1 89.1 µM
CS(=O)(=O)c1ccc(C(=O)OCC(=O)NNC(=O)COc2ccc(Cl)cc2)cc1 79.4 µM
CN(CCOc1ccccc1)C(=O)c1cc(-c2ccco2)nc2ccccc12 22.4 µM
Cc1ccc(/C=N/NC(=O)c2cc3ccccc3cc2O)o1 50.1 µM
CCOc1ccccc1NC(=O)CCc1nnc2ccc(NCc3ccco3)nn12 50.1 µM

Potency, inactive:
OC(CBr)C[n+]1cccc2cc(Br)ccc21 (stereo not drawn)
Cc1ccc(NC(=O)CN2c3ccccc3S(=O)(=O)c3ccccc32)cc1F
COc1cc(-c2noc(-c3ccc(N4CCCC4)c([N+](=O)[O-])c3)n2)cc(OC)c1OC
O=C(COc1ccc(Cl)cc1)N1CCN(S(=O)(=O)c2ccc(Cl)cc2)CC1
Cc1ccc(C)c2sc(NC(=O)c3ccc(S(=O)(=O)N4CCCC4)cc3)nc12
Fc1ccc(-c2ccc(-c3nn4c(-c5ccco5)nnc4s3)o2)cc1
CCCCc1nn2c(=O)cc(COC(=O)c3ccccc3NC(=O)C(C)(C)C)nc2s1
SCc1nc2ccc(Cl)cc2[nH]1
COc1ccc(Cl)cc1S(=O)(=O)N1CCN(CC(=O)C(C)(C)C)CC1
CCCCCCCNc1ccc(/C=C/c2ccnc3ccccc23)cc1
COc1ccc(CCNC(=O)c2ccc3c(c2)sc2nc(-c4ccc(C)cc4)cn23)cc1OC
O=C(NCCc1ccccn1)c1cc(-c2ccc(Cl)cc2)nc2ccccc12
COC(=O)c1ccccc1NS(=O)(=O)c1ccc2c(c1)CCCN2C(C)=O
COc1ccc(CNC(=O)CC2Oc3ccc(C)cc3NC2=O)cc1 (stereo not drawn)
Cc1ccc(S(=O)(=O)N(CC(=O)NCc2ccco2)c2ccccc2C)cc1
Cc1ccc(Cn2c(CCCNC(=O)C3CCCCC3)nc3ccccc32)cc1
CCSc1nnc2c(n1)OC(c1ccc(OCC(=O)O)cc1)Nc1ccccc1-2 (stereo not drawn)
Cc1cccc(NC(=O)CSc2nnc(CNC(=O)c3cccc(C)c3)n2-c2ccccc2)c1
COc1ccc(C(CCN2CCOCC2)c2c(OC)cc(OC)c3c2OC(=O)CC3c2ccc(OC)cc2)cc1 (stereo not drawn)
CCOC(=O)c1c(C)[nH]c(C)c1S(=O)(=O)N(C)CC(=O)N1CCN(c2ccccc2)CC1
COC(=O)c1cc(NC(=O)c2sc3ccccc3c2Cl)cc(C(=O)OC)c1
Cc1ccc(-c2nc(Cn3c(=O)cc(-c4ccccc4)c4c(C)nn(C)c43)c(C)o2)cc1
CCNC(=O)c1sccc1-n1cccc1
O=C(COC(=O)/C=C/c1cccc(Cl)c1)NCCc1ccccc1
CCOCCCn1c(SCC(=O)Nc2ccc(CC)cc2)nc2ccccc2c1=O
Cc1cc(C)cc(NS(=O)(=O)c2cc3c(cc2C)NC(=O)CO3)c1
COc1ccc2[nH]c(=O)c(CNc3ccc(C)c(C)c3)cc2c1
COc1ccccc1-c1noc(CSc2nnc(-c3ccccc3)n2-c2ccc(C)c(C)c2)n1
Cc1ccc(CNC(=O)CSC2=Nc3ccccc3C3=NC(C)C(=O)N23)cc1 (stereo not drawn)
O=C(CCc1n[nH]c(=O)[nH]c1=O)N/N=C/c1ccc(Br)o1
Cc1ccc(-c2nc3ccccn3c2Nc2ccc(F)cc2)o1
COc1ccc(CNC(=O)c2ccc(NC(=O)N3CC4CCCN4c4ccccc43)cc2)cc1 (stereo not drawn)
COc1cccc(N2CC(NC(=O)/C=C\c3ccccc3)CC2=O)c1 (stereo not drawn)
COc1ccccc1CNC(=O)Cn1nc(C)c2nn(-c3ccc(Cl)cc3)c(C)c2c1=O
CCOc1ccc(NC(=O)c2cc3c(=O)n(Cc4cccs4)ccc3nc2C)cc1
CCN(CCCNC(=O)c1cc2cc3cc(OC)ccc3nc2s1)c1ccccc1
CCOC(=O)C1CCCN(C(=O)Cn2ncc3c(C)n(Cc4ccc(F)cc4)c(C)c3c2=O)C1 (stereo not drawn)
COc1cccc2c1cc1c(=O)n(CC(=O)N3CCN(c4cccc(Cl)c4)CC3)nc(C)n12
COc1ccc(OC)c(-n2nnc(-c3nc(-c4cc(OC)c(OC)c(OC)c4)no3)c2C)c1
COCCCNC(=O)Cc1ccc(-n2c(C)nc3cccnc32)cc1
COc1cc(CNCCSc2nnnn2C)ccc1OCc1c(F)cccc1Cl
Cc1ccc(-c2nc(=N)sn2Cc2ccccc2)cc1
Cc1cc(C)c2sc(NC(=O)c3ccc(S(=O)(=O)N4CCCC4)cc3)nc2c1
Cc1cccc2cc(CN(Cc3cccs3)C(=S)NCc3ccco3)c(=O)[nH]c12
CCN(CC)c1cc(NC2CCCCC2)c2c3c(onc13)-c1ccccc1C2=O
C=CCn1c(SCC(=O)NCC2CCCO2)nc2sc(C)c(C)c2c1=O (stereo not drawn)
COc1ccccc1N1CCN(c2ncnc3onc(-c4cccc(Cl)c4)c23)CC1
Cc1ccc(N2C(=O)S/C(=C/c3cn(C)c4ccccc34)C2=O)cc1
COc1ccc(CNC(=O)c2cc3c(-c4ccccc4F)nn(C)c3s2)c(OC)c1
O=C(Nc1ccc(Cl)cc1)c1cnn2c1NC(=C1CC1)C=C2C(F)F
c1ccc(-n2nnnc2N2CCOCC2)cc1
COc1ccc(CCNC(=O)CCCn2c(=O)c3ccccc3n(Cc3ccc(F)cc3Cl)c2=O)cc1OC
O=C(NCCc1csc(-c2ccc(C(F)(F)F)cc2)n1)C(=O)Nc1ccc(F)c(Cl)c1
CCc1ccc(NC(=O)CN2C(=O)C(c3ccccc3)=NC23CCCCCC3)cc1
CC(C)(C)n1ncc2c(=O)n(Cc3ccc(C(=O)c4ccccc4)cc3)cnc21
CC(C)(C)OC(=O)N(Cc1ccco1)S(=O)(=O)c1ccccc1Br
CCOC(=O)N1CCC(C(N)=O)CC1
Cc1ccc(-n2c(=O)c3cccnc3n2CC(=O)Nc2ccccc2C(F)(F)F)cc1C
CCCCC(CCCC)c1ccc(C=Nc2ccc(/C=C/c3ccnc4ccccc34)cc2)cc1
CCOc1ccc(NC(=O)c2ccc(NC(=O)CN3C(=O)C(=O)N(CC(C)C)C3=O)cc2)cc1
COc1cc(OC)cc(C(=O)Nc2ccc3nc(Nc4cccc(C(F)(F)F)c4)cc(C)c3c2)c1
CS(=O)(=O)c1ccc(Cl)c(NC(=O)COC(=O)c2ncc(Cl)c(Cl)c2Cl)c1
COc1ccc(OC)c(CNC(=O)CN2C(=O)CCn3nc(-c4cn(C)c5ccccc45)cc32)c1
CCOC(=O)c1c(SCC(=O)Nc2cccc(C)c2C)nc(=O)[nH]c1C
COc1cc2c(cc1OC)C(COc1ccc(F)cc1)N(C(=O)c1ccccc1F)CC2 (stereo not drawn)
C=CCn1c(SCC(=O)NCCCO)nc2sc3c(c2c1=O)CCC3
CNc1ccc(-c2nc(-c3ccco3)no2)cc1[N+](=O)[O-]
S=c1[nH]nc(-c2ccco2)n1/N=C/c1ccc(Br)s1
COC(=O)c1cc2occc2n1Cc1nc(-c2ccc(C)cc2)oc1C
Cc1cccc(N(C(=O)c2sc(C)nc2C)C(C(=O)NCC2CCCO2)c2ccccc2)c1 (stereo not drawn)
Cc1c(CCO)sc[n+]1CC(=O)c1ccc2ccccc2c1
CN(N=O)c1ccc(C=C2c3ccccc3-c3ccccc32)cc1
C/C=C(\C)C(=O)N1CC2(CC(c3cccc(NC(=O)CCCCC)c3)=NO2)C[C@@H]1C(N)=O (stereo partly drawn)
Cc1ccc2nc(COc3ccccc3NC(=O)Nc3ccc(F)c(Cl)c3)cc(=O)n2c1
COc1ccc(C2Sc3ccccc3NC3=C2C(=O)c2ccccc23)c(OC)c1OC (stereo not drawn)
COc1cc(/C=C/C(=O)OCC(=O)NC2CC2)cc(OC)c1OC
CCc1nc2cccnc2n1-c1ccc(CC(=O)Nc2c(C)cccc2C)cc1
